Inconclusive results are not listed. A call without a number means that no potency is given here. Calls of active or inactive are those of the source. Calls follow the shape of the dose curve; as a rule, active = well fitted cell-killing curve with a large enough effect in the repeat runs; inconclusive = weak or mixed curves, or effect the other way; inactive = flat fitted curve, though single readings scatter.
Experiment: qHTS assay to identify small molecule antagonists of the androgen receptor (AR) signaling pathway using the MDA cell line in the presence of 0.5 nM R1881 - cell viability counter screen (AID 1259242); also: nearly all actives have a fitted effect of over 45% in size
Settings: MDA-kb2 viability, CellTiter-Fluor protease fluorescence, 16 h; series mostly up to 92.4 µM
Source text: U.S. Tox21 Program National Center for Advancing Translational Sciences [NCATS] NIH Chemical Genomics Center [NCGC] U.S. Environmental Protection Agency [EPA] National Institutes of Environmental Health Sciences [NIEHS] National Toxicology Program [NTP] U.S. Food and Drug Administration [FDA] Tox21 Assay Overview: Androgen receptor (AR) is an important member of the nuclear receptor family. Its signaling plays a critical role in AR-dependent prostate cancer and other androgen related diseases. Considerable attention has been given in the past decades to develop methods to study and screen for the environmental chemicals that have the potential to interfere with metabolic homeostasis, reproduction, developmental and behavioral functions. Therefore AR binding assay for screening androgen antagonists can be used to identify potential endocrine disruptors. MDA-kb2 cells (from ATCC, deposited by Wilson et al.) were used to screen for AR inhibitors against Tox21 compound libraries. These cells are human breast carcinoma cells that were stably transfected with a luciferase reporter gene under control of the MMTV promoter that contains response elements for both androgen receptor (AR) and glucocorticoid receptor (GR). The current screening for identification of AR inhibitors against Tox21 libraries used lower concentration of (0.5 nM) R1881 as a stimulator. The cytotoxicity of the Tox21 compound libraries against MDA-kb2 cell line was tested by measuring live-cell protease activity using CellTiter-Fluor assay in the same wells.
Tox21 Assay Protocol Summary: MDA-kb2 cells (cells cultured without CO2) were dispensed at 3,000 cells/well in 4 uL of culture medium into white wall/solid-bottom 1536-well plates (Corning Life Sciences, Corning, NY) using a Multidrop Combi (ThermoFisher Scientific, Waltham, MA) dispenser. After the assay plates were incubated at a 37C and 0% CO2 for 5 hr, 23 nL of compounds dissolved in DMSO, positive controls or DMSO only was transferred to the assay plate by a Pintool station (Kalypsys, San Diego, CA). The transfer of compounds was followed by the addition of 1 uL of 0.5 nM (final concentration) agonist (R1881)/culture medium using a Flying Reagent Dispenser (FRD, Aurora Discovery, San Diego, CA). The plates were incubated at 37C and 0% CO2 for 16 hr. For cytotoxicity assay, 1 uL of CellTiter-Fluor reagent (Promega Corporation, Madison, WI) was added to each well using the FRD and after 30 min incubation at 37C and 0% CO2, The fluorescence intensity was measured using ViewLux plate reader (PerkinElmer, Shelton, CT).

Compound	Potency	viability change, negative = cytotoxic
CCCCCCCCCCCC(=O)OCC	inactive	–
CC(C)C/C=C(\C=O)c1ccccc1	inactive	–
CC(C)NC(=O)c1ccccc1N	inactive	–
O=C(O)c1cccc(C(=O)O)c1C(=O)O	inactive	–
CCCCCCCCCCCCCCCCC(=O)O	inactive	–
COC(=O)Cc1cccc2ccccc12	inactive	–
CCCc1ccc(OC)cc1	inactive	–
O=C(O)CNc1ccccc1	inactive	–
C[C@@H](O)[C@H]1C(=O)N2C(C(=O)O)=C(S[C@@H]3CN[C@H](CNS(N)(=O)=O)C3)[C@H](C)[C@H]12	inactive	–
CCCCCCCCNC	inactive	–
CCC(=O)O[C@@H]1C[C@H]2CC[C@]1(C)C2(C)C	inactive	–
C=C(C)C(=O)OCCCCCCCCCCOC(=O)C(=C)C	inactive	–
O=C(Cl)c1ccc(F)c(Cl)c1	inactive	–
O=C(c1ccc(Cl)cc1)c1ccc(Cl)cc1	inactive	–
CCCC(=O)OCCC(C)C	inactive	–
Cc1cc(C)c(C)c(O)c1	inactive	–
CC1=C(C)C(=O)C(CCCCC#CCCCC#CCO)=C(C)C1=O	inactive	–
CC(=O)Nc1ccccc1O	inactive	–
C=CC(=O)NC(C)(C)C	inactive	–
CC(C)CCCCCOC(=O)CS	inactive	–

Compound	Potency	viability change, negative = cytotoxic
OCCc1ccncc1	inactive	–
CCCCCCC/C=C/C=O	inactive	–
OCC(O)c1ccccc1 (stereo not given)	inactive	–
O=C(OCCCCCOC(=O)c1ccccc1)c1ccccc1	inactive	–
C=Cc1ccc(C=C)cc1	inactive	–
CC1=C(C)C(=O)C(C(CCCCCC(=O)O)c2ccccc2)=C(C)C1=O (stereo not given)	inactive	–
CCC[Si](OC)(OC)OC	inactive	–
CC1(C)CC(=O)CC(C)(C)N1	inactive	–
CC(C)(C)c1cc(C=O)cc(C(C)(C)C)c1O	inactive	–
Cc1c(-c2cccnc2)c2ccccc2n1CCCCC(=O)O	inactive	–
CS(C)=O	inactive	–
Sc1nc(S)nc(S)n1	inactive	–
O=C(O)CCc1nc2ccccc2[nH]1	inactive	–
Cc1c(Cl)cccc1[N+](=O)[O-]	inactive	–
CCCCCCCCCCCCCCCCCCCl	–	5.37% [at 8.39 µM] (inactive)
C1CCN(CN2CCCCC2)CC1	inactive	–
NC(=O)c1cc[n+](CC2=C(C(=O)[O-])N3C(=O)[C@@H](NC(=O)Cc4cccs4)[C@H]3SC2)cc1	inactive	–
CCCCCCCCC(=O)OCC(C)OC(=O)CCCCCCCC (stereo not given)	inactive	–
C[C@]12CCC(=O)C=C1[C@@H]1C[C@@H]1[C@H]1[C@@H]3[C@@H]4C[C@@H]4[C@@]4(CCC(=O)O4)[C@@]3(C)CC[C@@H]12	inactive	–
O=C(O)c1cccnc1Nc1cccc(C(F)(F)F)c1	inactive	–

Source: PubChem BioAssay (Tox21)
